According to PubChem BioAssay (NCI):
About 83,000 compounds went through this panel and 20% of them were active in at least one assay; those are over-represented in the sample as a whole.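 Testing used 96-well plates and a 48-hour single-concentration exposure. Example: -40 means 40% of the starting cells died.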 A number with no mark means an inactive call. The source made the active and inactive calls.

system: NCI-H23 lung; assay: NCI-60 one-dose screen, 48 h (100 = growth as untreated, 0 = no growth, -100 = all killed); conditions: 10 µM unless noted
Procedure: Growth inhibition of the NCI-H23 human Non-Small Cell Lung tumor cell line is measured as a screen for anti-cancer activity. Cells are grown in 96 well plates and exposed to the test compound for 48 hours. Compounds are tested at a single concentration, which is 10^-5 M for most compounds. The reported endpoint is percent growth (GI% or GIPRCNT), where numbers from 0 - 100% represent growth inhibition, and numbers from -100% - 0 represent cell death. For example, a value of 40 represents 60% growth inhibition. A value of 0 means no net growth occurred over the course of the experiment. A value of -40 indicates 40% of cells at the beginning of the experiment died by the end of the experiment. A value of -100 means all cells are dead at the end of the experiment.
NCI-60 Human Tumor Cell Lines Screen was performed using the standard one-dose NCI protocol, which is described in more detail at https://dtp.cancer.gov/discovery_development/nci-60/default.htm.
Compounds with GIPRCNT values below 10 were considered active. Activity score was based on GIPRCNT using the following formula: […]
Score is 0 for GIPRCNT values of 100 or above, 50 for GIPRCNT values of 0, and 100 for GIPRCNT values of -100.

Row | Structure (SMILES) | growth
1 | Nc1nc(NC(=O)Nc2ccc(C(=O)O)cc2)nn1-c1ccc(S(N)(=O)=O)cc1 | 97.9%
2 | CNC1=CC(=O)c2c(C(=O)OC)c(C)[n+]([O-])c(C)c2C1=O | 40%
3 | CCN1CCN(CCNc2nccc(-c3c(-c4ccc(F)c(OC)c4)nc4sccn34)n2)S1(=O)=O | 78.2%
4 | c1ccc2c(c1)CCCc1nnc3nc4ccccc4n3c1-2 | 46.7%
5 | O=C(/C=C(O)/C=C/c1cccc2[nH]ccc12)/C=C/c1cccc2[nH]ccc12 | 80.5%
6 | CC1(C)CC[C@]2(C(=O)N[C@H](CO)Cc3ccccc3)CC[C@]3(C)C(=CC[C@@H]4[C@@]5(C)CCCNC(C)(C)[C@@H]5CC[C@]43C)[C@@H]2C1 | 104%
7 | O=C(Cc1ccccc1)Nc1cccc(N=Cc2ccccc2O)c1 | 107%
8 | CC(C)(C)n1cc(-c2ccnc(NCCCNS(=O)(=O)c3ccc(C(F)(F)F)cc3)c2)c(-c2cccc(F)c2)n1 | 82%
9 | CCN1CCN(c2cc(C)nc(N(CCNc3ccnc4cc(Cl)ccc34)Cc3ccc4c(c3)OCO4)n2)CC1 | 13.6%
10 | COC(=O)c1c2c(c(C)[n+]([O-])c1C)C(=O)C(NCc1ccc(OC)cc1)=CC2=O | 27.5%
11 | Cc1ccc(Cl)cc1NC(=O)c1sc2nc3c(cc2c1N)C(=O)CCC3 | 63%
12 | O=C(Nc1ncc(Cc2cc(C(F)(F)F)ccc2Cl)s1)c1cccs1 | 58.2%
13 | CCN(CC)CCCN1C(=O)c2c(c(C)c3c(oc4ccc(OC)cc43)c2C)C1=O | 104%
14 | CN1CCN(C(=O)C(C)(C)c2ccc(C(=O)Nc3cn4cc(-c5ccncc5)ccc4n3)cc2)CC1 | 10.1%
15 | Cc1ccc2nc(/C(C#N)=C(/CCCO)NC(Cc3ccccc3)C(=O)OCc3ccccc3)[nH]c(=O)c2c1 (stereo not given) | 43%
16 | O=C(/C=C/c1ccc(Cl)cc1)c1cccc(OCCCOc2cccc(C(=O)/C=C/c3ccc(Cl)cc3)c2)c1 | 102%
17 | CC1=C(CCC(C)NCc2ccc(OCCCN3CCCCC3)cc2)C(C)(C)CCC1 (stereo not given) | -42.9% (active)
18 | COc1cc(NC(=O)c2cncnc2Nc2ccc3c(ccn3Cc3ccccn3)c2)cc(OC)c1 | 68.6%
19 | O=C(Nc1ccc(Cl)cc1)Oc1c(Cl)c(Cl)c(Cl)c(Cl)c1Cl | 86.1%
20 | N#Cc1cccc(C2C3=C(COC3=O)N(CCO)c3cc4c(cc32)OCO4)c1 (stereo not given) | 44%

Row | Structure (SMILES) | growth
21 | CN(C)S(=O)(=O)Oc1ccc(-c2sc3cc(OS(=O)(=O)N(C)C)ccc3c2C(=O)c2ccc(OCCN3CCCCC3)cc2)cc1 | 74.4%
22 | N=C(N)c1ccc(-c2ccc(-c3ccccc3)s2)cc1 | 85.5%
23 | CC(=O)c1sc2sc(C(C)=O)c(C)c2c1C | 101%
24 | CCN1CCN(CC(=O)Nc2ccc(-c3cn4c(n3)sc3cc(Oc5ccnc(C(=O)NC)c5)ccc34)cc2)CC1 | 97.1%
25 | O=C1/C=C/[C@@H](O)[C@@H]2C[C@@H](O)C[C@H]2/C=C/CCC[C@@H](O)CCO1 | 77.1%
26 | CCOC(=O)C(=CNc1cnc(Nc2ccc(N3CCOCC3)cc2)nc1Oc1ccc(OC)cc1)C(=O)OCC | 68.4%
27 | CCN(CC)CCN1C(=O)c2c(c(C)c3c(oc4ccc(OC)cc43)c2C)C1=O | 97.9%
28 | O=C1c2cccc3cccc(c23)C(=O)N1C/C=C/c1ccc2c3c(cccc13)C(=O)N(CCO)C2=O | 69.6%
29 | COc1ccc2c(c1)/C(=N/c1n[nH]c(=S)s1)C(=O)N2 | 93%
30 | Cc1c2cccnc2c(C)c2c1c1cc(CO)ccc1n2C | 30.6%
31 | c1nc2ccc(-c3cc4ccc5[nH]ncc5c4c4c3CCCC4)cc2[nH]1 | 78.8%
32 | O=C(Nc1cc(Cl)ccc1O)c1cccc(Nc2ccnc(C(F)(F)F)c2)c1 | 11.6%
33 | O=C(CC(=O)Nc1cccc(C(=O)O)c1)Nc1cccc(C(=O)O)c1 | 107%
34 | CS(=O)(=O)c1ccc(NC(=O)c2ccccc2)nc1 | 108%
35 | Cc1nc2c(c(=O)[nH]1)C(c1ccccc1)c1ccc3ccccc3c1O2 (stereo not given) | 50.4%
36 | COc1ccc(/C=C/C(c2cc(OC)c(OC)c(OC)c2)n2cncn2)cc1 (stereo not given) | 67%
37 | CCN1C(=O)N(CC)C2C1NC(=S)N2/N=C/c1ccc(C(F)(F)F)cc1 (stereo not given) | 79.8%
38 | COc1ccc(Oc2nc(Nc3ccc(N4CCOCC4)cc3)ncc2NC(=O)Nc2cc(OC)cc(OC)c2)cc1 | 33.2%
39 | Cc1nnc(-c2ccc3c(c2)nc(/C=C/c2ccccc2)n3C2CCCCC2)o1 | 88.3%
40 | CCOC(=O)C1=C(C)C(Cl)=N/C1=C\c1[nH]c(Cl)c(C)c1C(=O)OCC | 98.2%
